phage Ecoli inh = growth loss of phage-infected E. coli, primary screen, RecBCD inhibitor project, absorbance, with phage, HTS. 360,000 tested, 0.26% active. inhibition, % at 11.9 µM; in the data active = inhibition above about 11%
AddAB inh = growth inhibition of E. coli expressing H. pylori AddAB, primary screen, AddAB inhibitor project, absorbance; AID 435030, 2010; 330,000 tested, 0.29% active; inhibition, % at 11.9 µM; in the data active = inhibition above about 12%;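 note: 0% = vehicle wells of infected cells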
E coli growth-1 = E. coli V3065 growth inhibition, primary screen, counter-screen for AddAB inhibitor project, absorbance, OD600 | 18 h | inhibition, % at 11.9 µM | 330,000 tested, 0.27% active;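 active = inhibition above the campaign's mean inhibition across all tested compounds plus 3 SD, cut at about 9.9% in these data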;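 note: uninfected addAB+ strain grown without phage in ampicillin broth; 0% = DMSO wells and 100% = ciprofloxacin 0.95 µg/ml wells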
E coli growth-2 = E. coli growth inhibition, primary screen, OD600 | 330,000 tested, 0.21% active | Escherichia coli growth, 23 h; stronger effect = lower value | AID 1053175, 2014 | OD600 absorbance (no concentration beside the values);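 active = OD600 absorbance below the run mean of sample wells minus 3.6 SD, in any replicate, cut at about 0.56 in these data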
Tat transport = E. coli Tat export inhibitors, primary screen, MC4100, TorA-mCherry reporter, fluorescence, single point. inhibition, % at 10 µM. 340,000 tested, 0.036% active. AID 488895, 2010;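 active = mean replicate inhibition at least 50% and at least half of replicates individually reaching 50%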;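 note: exported cargo escapes ClpAP degradation while cytoplasmic cargo is degraded and loses fluorescence; 0% = median of neutral control wells and 100% = median of NaSCN control wells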
RecBCD conf = growth loss of phage-infected RecBCD+ E. coli, confirmation, RecBCD inhibitor project, absorbance, E. coli V66, T4 gene 2 phage. E. coli V66 + T4 2- phage, growth OD. inhibition, % at 11.9 µM. 890 tested, 45% active. AID 651982, 2013. shares compounds with phage Ecoli inh;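 active = mean inhibition over triplicates exceeding the hit threshold derived in the original primary screen, cut at about 11% in these data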
Ecoli viability = E. coli viability inhibition, counter-screen for RecBCD inhibitor project, absorbance, high throughput; shares compounds with phage Ecoli inh; absorbance (OD) growth; inhibition, % at 11.9 µM; 890 tested, 29% active; in the data active = inhibition above about 20%;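 note: E. coli strain V66 grown with compound alone and no phage infection; 0% = bacteria with DMSO vehicle only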
AddAB counter = growth loss of phage-infected AddAB-carrying E. coli, confirmation, counter-screen for RecBCD inhibitor project, absorbance, E. coli V3065, T4 phage; shares compounds with phage Ecoli inh; inhibition, % at 11.9 µM; E. coli expressing H. pylori AddAB + T4 phage, OD growth; gene 2 mutant T4, recBCD-deleted host; AID 651984, 2013; 890 tested, 45% active;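 active = mean inhibition above the solvent-only control wells' mean plus 3 SD, cut at about 22% in these data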;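 note: higher means less bacterial growth from phage killing when AddAB is blocked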
An asterisk follows results filed as active; / = no result shown; ! = a repeat was not active. Only some compounds are listed: those with a hit (about 0.51% of all), similar ones and a draw of the others.

SMILES	phage Ecoli inh	AddAB inh	E coli growth-1	E coli growth-2	Tat transport	RecBCD conf	Ecoli viability	AddAB counter
Cc1ccc(NC(=S)Nc2ccc(OC(F)F)c(Cl)c2)cc1F	11.0*	2.1	1.3	0.632	5.6	6.1	7.1	4.7
Cc1cccc(NC(=O)COC(=O)CN2CCCCCC2=O)c1C	10.9*	-0.4	-0.1	0.672	-11.8	0.8	0.8	-0.6
Cc1ccc(C(=O)Nc2ccc3ccccc3n2)cc1	1.5	3.8	-1.3	0.664	-4.3	/	/	/
Cc1cc2oc(=O)cc(CN(C)Cc3cccc(F)c3)c2cc1Cl	0.5	-0.6	2.0	0.67	14.9	/	/	/
CC(NC(=O)c1[nH]cnc1C(=O)Nc1ccc(Cl)cc1)C(=O)OC(C)(C)C (stereo not given)	/	/	/	0.694	/	/	/	/
Cc1ccc(C(O)(C(=O)NNc2ccc3ccccc3n2)c2ccc(C)cc2)cc1	13.1*!	10.2	10.7*!	0.694	-1.9	4.0	7.7	4.5
C=C(C)CNC(=O)C1CCC(=O)N(CCCc2ccccc2)C1 (stereo not given)	30.1*	0.2	0.3	/	-13.5	-1.0	-0.9	-0.9
O=C(NN=Cc1cn(-c2ccccc2)nc1-c1cccs1)c1ccncc1	/	/	/	0.725	/	/	/	/
O=C(N/N=C/c1c(O)n(Cc2ccccc2)c(=O)c2ccccc12)c1cccnc1	14.5*	6.4	10.8*	0.709	-1.3	8.7	10.7	20.4
NC(=S)Cc1ccc(Cl)cc1Cl	4.7	1.3	2.5	0.648	-4.2	/	/	/
CC(C)C[C@H](NC(=O)N1CCCCCC1)C(=O)O	55.5*	1.2	-1.0	0.667	-6.1	1.3	0.5	-1.7
COc1cc(C=NO)nc(-c2ccccn2)c1	38.6*	/	/	/	-21.9	31.8*	41.1*	33.3*
COc1ccc(S(=O)(=O)N(CCC(N)=O)Cc2ccco2)cc1OC	98.1*	0.7	-0.7	0.64	18.8	-2.0	-2.1	-4.0
Cc1ccc(NC(=O)Nc2ncccc2C)cc1	3.9	3.8	2.2	0.709	9.6	/	/	/
CC(=O)c1ccc(NS(=O)(=O)c2ccc(N)cc2)cc1	3.6	4.4	1.9	0.683	-2.1	/	/	/
Nc1nc2cc(Br)ccc2o1	13.7*	/	/	0.648	-15.8	11.0*	11.5	27.6*
Cc1nc2ccccn2c1C(=O)N/N=C/c1ccc([N+](=O)[O-])o1	7.0	8.8	6.0	/	-9.8	/	/	/
CC(=O)NC(c1ccc(Cl)cc1Cl)c1ccc2cccnc2c1O (stereo not given)	24.3*	/	/	/	-19.2	16.8*	20.4*	20.8
O=C(Nc1ccc([N+](=O)[O-])cc1Cl)c1cccc([N+](=O)[O-])c1	-0.3	/	/	/	/	/	/	/
NC(Cc1ccc(O)cc1)c1nnc(C(CC(=O)O)NC(=O)C2CCNCC2)o1 (stereo not given)	/	/	/	0.699	/	/	/	/
CC(=NOC(=O)c1ccc(OC(C)C)cc1)c1ccc(C)c(C)c1	/	/	/	0.704	/	/	/	/
CC1CN(C(C)CO)C(=O)c2cccc(NS(=O)(=O)c3ccc(F)cc3)c2OC1CN(C)C(=O)NC1CCCCC1 (stereo not given)	/	/	/	0.678	/	/	/	/
O=C(CN1C(=O)COc2ccccc21)Nc1ccccc1F	14.1*	-0.1	1.5	0.691	21.6	-2.7	-2.7	-2.7
CN1C(=O)C2C(C=Cc3ccccc3)N3C(=O)CN(Cc4ccccc4)C(=O)[C@@]3(C)C2C1=O (stereo not given in full)	/	/	/	0.711	/	/	/	/
O=C(CSc1nc2ncc(Cl)cc2[nH]1)Nc1cccc(F)c1	11.6*	5.8	5.3	0.606	7.2	6.6	8.1	2.9
O=C(NCCc1cn2ccccc2n1)c1cc(COc2c(F)cccc2F)on1	12.5*	10.2	6.5	0.549	-18.5	2.3	5.3	6.3
Oc1ccc(C=NNC(=S)Nc2cccnc2)nc1	21.3*	/	/	/	1.3	18.7*	21.4*	36.2*
